Assay outcomes (PubChem BioAssay)
Hits are enriched below; roughly 5.8% of the tested compounds scored in any of these assays.
KB-3-1 tox: kills parental KB-3-1 adenocarcinoma cells; AID 1347075; Potency, µM (doses to about 46.1 µM), actives largely listed as cytotoxic; 1.4% of 400,000 active; KB-3-1 viability, CellTiter-Glo ATP luminescence, 72 h; further: on the % scale 0 is the no-effect control and ±100 the full control effect; nearly all actives have a fitted effect of over 60% in size
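Parental KB-3-1 adenocarcinoma cells in phenol-red-free DMEM with 10% FBS were pin-treated with compounds at several concentrations, incubated 72 h at 37 °C, and viability read by CellTiter-Glo luminescence; concentration-effect curves were fitted after normalization.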
MCF10A rerep: induces DNA re-replication in MCF 10a normal breast cells; MCF 10A DNA re-replication, Hoechst nuclear intensity, 48 h; Potency, µM (highest dose often 46.1 µM), without a hit: at the highest dose activity, positive = re-replication, usual class: activators; 2.9% of 350,000 active; AID 624296; further: % of control where 0% means no effect; nearly all actives have a fitted effect of over 50% in size
12-LOX inh: ALOX12 (human) lipoxygenase inhibition | purified 12hLO, xylenol orange hydroperoxide absorbance | Potency, µM (titrated, usually from 108 µM), inactives show at the top dose activity change, negative = inhibition, usual class: inhibitors | 1.1% of 580,000 active | AID 1671190; further: on the % scale 0 is the no-effect control and ±100 the full control effect
Target sequence (P18054 whole entry, looked up): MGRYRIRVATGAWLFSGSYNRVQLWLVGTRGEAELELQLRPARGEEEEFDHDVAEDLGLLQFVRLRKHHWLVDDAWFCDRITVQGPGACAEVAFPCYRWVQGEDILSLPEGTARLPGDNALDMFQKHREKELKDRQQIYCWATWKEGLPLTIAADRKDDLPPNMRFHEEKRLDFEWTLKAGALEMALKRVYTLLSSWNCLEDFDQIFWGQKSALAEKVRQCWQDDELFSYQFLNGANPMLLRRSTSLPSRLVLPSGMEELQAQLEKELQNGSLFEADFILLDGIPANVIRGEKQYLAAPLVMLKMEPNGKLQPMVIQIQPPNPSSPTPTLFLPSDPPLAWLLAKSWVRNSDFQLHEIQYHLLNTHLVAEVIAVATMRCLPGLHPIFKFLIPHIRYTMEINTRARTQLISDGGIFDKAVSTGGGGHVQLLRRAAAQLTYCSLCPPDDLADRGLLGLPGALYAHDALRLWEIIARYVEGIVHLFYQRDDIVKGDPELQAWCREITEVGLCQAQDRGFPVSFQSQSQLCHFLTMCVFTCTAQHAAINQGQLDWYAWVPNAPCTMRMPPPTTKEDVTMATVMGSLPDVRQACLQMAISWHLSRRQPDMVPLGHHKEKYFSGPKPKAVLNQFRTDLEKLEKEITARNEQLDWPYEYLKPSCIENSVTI
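Hydroperoxide product was detected by ferrous iron/xylenol orange as the 573 to 405 nm absorbance ratio. Arachidonic acid at 40 uM (final) was turned over for 30 min at room temperature by 150 nM human 12hLO, pH 7.0 Hepes buffer, after 15 min compound preincubation.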
PINK1 expr mod: PINK1 expression modulation | Potency, µM (series often up to 76.6 µM), without a hit: at the highest dose activation (PINK1 increase), usual class: activators | 0.2% of 410,000 active | PINK1 immunofluorescence, high-content cytometry, 24 h; active means well fitted activation curve with a large enough effect; inconclusive means small, poorly fitted or top-dose-only effect; cell line not stated here; further: % of control where 0% means no effect; nearly all actives have a fitted effect of over 65% in size
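Stable cell line treated 24 h with compounds at 5 concentrations (CCCP controls), then fixed and immunostained for PINK1 plus nuclear and cell stains; PINK1 immunofluorescence quantified by laser-scanning microplate cytometry.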
SW480 rerep: DNA re-replication induction in SW480 cells; SW480 DNA re-replication, Hoechst DNA content imaging, 48 h; Potency, µM (series often up to 46.1 µM), without a hit: at the highest dose re-replication activation, actives largely listed as activators; 1.8% of 340,000 active; further: % of control where 0% means no effect; nearly all actives have a fitted effect of over 55% in size
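Cells (250 per well) received 23 nL compound or DMSO by pin tool and were kept 48 hr at 37 C, 5% CO2. Nuclei were then stained with Hoechst for 40 min and scanned for DNA content.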
KB-V1 cytotox: kills drug-selected multidrug resistant KB-V1 cells | KB-V1 MDR cells viability, CellTiter-Glo, 72 h | Potency, µM (series often up to 46.1 µM), usual class: cytotoxic | 3.4% of 400,000 active | AID 1347076; further: on the % scale 0 is the no-effect control and ±100 the full control effect; nearly all actives have a fitted effect of over 60% in size
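Drug-selected KB-V1 cells, grown in DMEM lacking phenol red with 10% FBS, receive compound titrations; after three days at 37 degrees C, surviving cell ATP is quantified by CellTiter-Glo luminescence and responses normalized and curve-fitted.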
Active calls of the source: *; ! = a repeat was not active; [ ] = dose if it differs, or a comment. Unless noted, the call rests on the fitted dose curve; in most records, active means well fitted curve in the direction sought with a large enough effect; inconclusive means small, poorly fitted or top-dose-only effect, or another doubt; inactive means no such curve, though single readings can be large; an effect the other way counts as inactive or inconclusive. Potency means the concentration at half of the fitted maximal effect.

CCOC(=O)C1C(=O)OC(C)(C)C1C(C)C(=O)c1ccc(C)cc1C (stereo unspecified) was read as KB-3-1 tox inactive, MCF10A rerep -4%, 12-LOX inh -1%, PINK1 expr mod -2%, SW480 rerep -1% and KB-V1 cytotox inactive.
For Cc1sc(NC(=O)CC(C)(C)C)c(C#N)c1C the results were 12-LOX inh 13µM*.
Screening Cc1ccc(NC(=S)N2CCCC(c3nc4ccccc4[nH]3)C2)cc1 (stereo unspecified) returned KB-3-1 tox inactive, MCF10A rerep 0%, 12-LOX inh -12%, PINK1 expr mod 0%, SW480 rerep -35% and KB-V1 cytotox inactive.
COc1ccc(OC)c(NS(=O)(=O)c2ccc(Cl)s2)c1 was read as KB-3-1 tox inconclusive, MCF10A rerep inconclusive, 12-LOX inh inconclusive, PINK1 expr mod 20%[38.3 µM], SW480 rerep inconclusive and KB-V1 cytotox 16µM*.
For COc1ccc(N(CC(=O)Nc2ccc3c(c2)OCCO3)S(=O)(=O)c2c(C)noc2C)cc1 the results were KB-3-1 tox inconclusive, MCF10A rerep inconclusive, 12-LOX inh -9%, PINK1 expr mod 7%, SW480 rerep 18% and KB-V1 cytotox 2.9µM*.
`CCn1ccc(C(=O)NC2=NCCS2)n1` gave KB-3-1 tox inactive, MCF10A rerep -67%, 12-LOX inh 16%, PINK1 expr mod 2%, SW480 rerep 23µM* and KB-V1 cytotox inactive.
For COc1ccc(S(=O)(=O)N2CCCCC2c2cc(C(=O)Nc3ccc(OC)cc3C)no2)cc1 (stereo unspecified) the results were KB-3-1 tox 18µM*, 12-LOX inh 12%, PINK1 expr mod 0% and KB-V1 cytotox inactive.
Screening FC(F)(F)c1cccc(CNCc2cccc(C(F)(F)F)c2)c1 returned 12-LOX inh 3%.
Screening Cc1ccc(C(C[N+](=O)[O-])n2nc(C)cc2C)cc1 (stereo unspecified) returned KB-3-1 tox inactive, MCF10A rerep inconclusive, 12-LOX inh 0%, PINK1 expr mod -1%, SW480 rerep inconclusive and KB-V1 cytotox inactive.
O=C1c2ccccc2C(=O)N1/N=C/c1ccc(O)c(O)c1 was read as KB-3-1 tox inactive, MCF10A rerep inconclusive, 12-LOX inh 22µM*, PINK1 expr mod 1%, SW480 rerep -2% and KB-V1 cytotox inactive.
Screening CSc1ccccc1C(=O)NCCC1=CCCCC1 returned 12-LOX inh -6%.
Cc1c(C(=O)NCc2ccccc2C(F)(F)F)sc(=O)n1Cc1ccc(S(=O)(=O)N(C)C)cc1 was read as KB-3-1 tox inconclusive, 12-LOX inh 0%, PINK1 expr mod -1% and KB-V1 cytotox 8.2µM*.
CC(=O)NNC(=S)Nc1cc(Cl)cc(Cl)c1 was read as 12-LOX inh -2%.
For COc1ccccc1NC(=O)c1ccccc1NC(=O)c1ccccc1C(=O)O the results were KB-3-1 tox inactive, MCF10A rerep 13%, 12-LOX inh 1.8µM*, PINK1 expr mod 7%, SW480 rerep -4% and KB-V1 cytotox inconclusive.
Screening CN1CCN(C(=O)c2ccc(S(=O)(=O)N(C)c3ccccc3)cc2)CC1 returned KB-3-1 tox inactive, 12-LOX inh 14%, PINK1 expr mod 1% and KB-V1 cytotox inactive.
`C#CCOCCOCCOCCNc1nc(N2CCOCC2)nc(N2CCN(C(=O)CCCCCCCCCCNC(=O)[C@@H]([C@H](C)CC)n3cc(CCCCCN)nn3)CC2)n1` gave KB-3-1 tox inactive, MCF10A rerep 12µM*, 12-LOX inh inconclusive, PINK1 expr mod -1%, SW480 rerep inconclusive and KB-V1 cytotox inactive.
CC(=O)/C=C/c1ccc2ccccc2n1 was read as KB-3-1 tox inactive, MCF10A rerep 15µM*, 12-LOX inh inconclusive, PINK1 expr mod 0%, SW480 rerep 9.2µM* and KB-V1 cytotox inactive.
`Oc1ccc(N2CCN(Cc3ccc(OCCCN4CCCCC4)cc3)CC2)cc1` gave KB-3-1 tox inactive, MCF10A rerep inconclusive, 12-LOX inh inconclusive, PINK1 expr mod 3%, SW480 rerep inconclusive and KB-V1 cytotox inactive.
`O=S(=O)(Nc1cccc(-c2cn3cccnc3n2)c1)c1ccc(F)cc1` gave KB-3-1 tox inactive, MCF10A rerep 0%, 12-LOX inh -15%, PINK1 expr mod -2%, SW480 rerep -2% and KB-V1 cytotox 21µM*.
CC1CCN(C(=S)NC(=O)c2ccc(C(C)(C)C)cc2)CC1 was read as KB-3-1 tox inconclusive, MCF10A rerep inconclusive, 12-LOX inh 32µM*, PINK1 expr mod 5%, SW480 rerep 6% and KB-V1 cytotox inactive.
For O=C(/C=C/c1ccccc1)NC(NC(=S)Nc1ccc(Cl)cc1)C(Cl)(Cl)Cl (stereo unspecified) the results were KB-3-1 tox inconclusive, MCF10A rerep 16µM*, 12-LOX inh inconclusive, PINK1 expr mod inconclusive, SW480 rerep inconclusive and KB-V1 cytotox inconclusive.
For Cc1cccc(C(=O)N2CCC(=O)N(C(COCc3cccc(C(F)(F)F)c3)Cc3ccccc3)CC2)c1 (stereo unspecified) the results were KB-3-1 tox inactive, MCF10A rerep inconclusive, 12-LOX inh -8%, PINK1 expr mod 19%, SW480 rerep inconclusive and KB-V1 cytotox inconclusive.
NC(=O)c1cc(S(=O)(=O)NCC2CCN(Cc3ccc(F)cc3)CC2)cs1 was read as 12-LOX inh -4%.
Screening CCOc1ccc(Nc2nc(N)nc(CN3CCN(c4ccccc4F)CC3)n2)cc1 returned KB-3-1 tox inactive, MCF10A rerep inconclusive, 12-LOX inh 1%, PINK1 expr mod -1%, SW480 rerep 18% and KB-V1 cytotox inconclusive.
For CCn1c(-n2nc(C)cc2C)nc2c1c(=O)n(Cc1c(F)cccc1Cl)c(=O)n2C the results were 12-LOX inh 6%.
CN(CC(=O)Nc1ccc2c(c1)OCCO2)S(=O)(=O)c1cccc2cccnc12 was read as KB-3-1 tox inactive, MCF10A rerep 1%, 12-LOX inh -2%, PINK1 expr mod 4%, SW480 rerep 1% and KB-V1 cytotox inactive.
Screening CCCSc1ccc2nc(-c3ccccc3)cn2c1 returned KB-3-1 tox 18µM*, MCF10A rerep inconclusive, 12-LOX inh inconclusive, PINK1 expr mod 3% and KB-V1 cytotox 21µM*.
For COc1ccc(OC)c(NC(=O)CN2C(=O)NC(c3ccc(Cl)cc3)C3=C2COC3=O)c1 (stereo unspecified) the results were 12-LOX inh 9%.
`CC(C)(C)c1ccc(-c2nc(C#N)c(NCC3CCCO3)o2)cc1` (stereo unspecified) gave 12-LOX inh -5%.
`CCOc1ccc(-n2c(=S)sc3c(=O)[nH]c(SCC(=O)N4CCC(C)CC4)nc32)cc1` gave KB-3-1 tox inactive, MCF10A rerep 0%, 12-LOX inh 45µM*, PINK1 expr mod -5%[38.3 µM], SW480 rerep -4% and KB-V1 cytotox inactive.
Screening O=C(CCc1ccccc1)NCC12CC3CC(CC(C3)C1)C2 returned 12-LOX inh 22%.
For Cc1cc(N2CCN(C)CC2)nc2ccc(NC(=O)CCC(=O)N3CCN(c4ccc([N+](=O)[O-])cc4)CC3)cc12 the results were KB-3-1 tox inactive, MCF10A rerep 18µM*, 12-LOX inh -17%, PINK1 expr mod 3%, SW480 rerep inconclusive and KB-V1 cytotox inactive.
For Cc1onc(-c2ccccc2)c1C(=O)NC(=S)NNC(=O)c1ccc(O)cc1O the results were KB-3-1 tox 4.6µM*, MCF10A rerep inconclusive, 12-LOX inh inconclusive, PINK1 expr mod inconclusive, SW480 rerep -2% and KB-V1 cytotox 3.3µM*.
`COc1ccc(NC(=O)CCCS(=O)(=O)c2nc(-c3ccc(OC)c(OC)c3)cc(C(F)(F)F)n2)cc1OC` gave 12-LOX inh -19% and PINK1 expr mod 6%.
